SMILES strings stand for the structures. Out of some 39,000 compounds screened, about 500 (1.3%) were called active. The list comes from a sample in which actives are over-represented; it also holds similar structures and randomly drawn compounds.

Our source for the growth inhibition call values is the antibiotic and cytotoxicity screens of Wong et al. (2023).

This assay deals with S. aureus RN4220. Kind of assay: growth inhibition call (relative growth <= 0.2). Particulars: 50 µM.
Turning to `OCCOCc1nnn2c1CN(c1ncccn1)CCC2`, the growth inhibition call was “inactive”. The same measure for `Cl.NC1CCN(c2c(F)cc3c(=O)c(C(=O)O)cn(C4CC4)c3c2Cl)C1` (stereo not given): “active”; for `CN(C)[C@@H]1C(=O)[C@@H](C(=O)NCNCCCC[C@H](N)C(=O)O)C(=O)[C@@]2(O)C(=O)[C@@H]3C(=O)c4c(O)cccc4[C@@](C)(O)[C@H]3C[C@@H]12`: “inactive”.

On to `NCCOB(c1ccccc1)c1ccccc1`, for which the growth inhibition call was “inactive”. With `CN(C)[C@@H]1C(=O)[C@@H](C(N)=O)C(=O)[C@@]2(O)C(=O)[C@@H]3C(=O)c4c(O)c(NC(=O)CN5CCCC5)cc(F)c4C[C@H]3C[C@@H]12` the entry was “active”; with `CO[C@@H]1CN(C)C(=O)c2ccc(NC(=O)CN(C)C)cc2OC[C@@H](C)N(C(=O)C2CCOCC2)C[C@H]1C`, “inactive”; with `C=CC[C@@H](CC(=O)NCCO)C(=O)NC[C@@H](OC(=O)[C@@H](CC=C)CC(=O)OC(C)(C)C)c1ccccc1`, “inactive”. The same measure for `O=C(O)C1=C[C@@H](O)[C@H](O)[C@H](O)C1`: “inactive”; for `C[C@@H]1CN([C@H](C)CO)C(=O)c2cc(NS(=O)(=O)c3cn(C)cn3)ccc2O[C@H]1CN(C)Cc1ccc(C(=O)Nc2ccccc2N)cc1`: “inactive”. The same measure for `Cc1oc(=O)oc1CN1CCN(c2cc3c(cc2F)c(=O)c(C(=O)O)c2n3C(C)S2)CC1` (stereo not given): “active”; for `C[C@@H]1CN([C@H](C)CO)C(=O)CCCn2nncc2CO[C@H]1CN(C)C(=O)Nc1ccc(C(C)(C)C)cc1`: “inactive”; for `C[C@H]1CN([C@@H](C)CO)C(=O)Cc2cc(NC(=O)CCN3CCOCC3)ccc2O[C@H]1CN(C)Cc1ccccc1`: “inactive”. On to `O=C1O[C@H](c2ccccc2)[C@H](c2ccccc2)N2[C@H]1[C@@H](C(=O)N1CCCCCCC1)[C@]1(C(=O)Nc3ccc(C#CC4=CCCCC4)cc31)[C@H]2c1ccc(O)cc1`, for which the growth inhibition call is “inactive”. Consider `COc1ccc(NC(=O)Nc2cccc3c2O[C@H](CN(C)S(=O)(=O)c2cn(C)cn2)[C@@H](C)CN([C@H](C)CO)C3=O)cc1`, for which the growth inhibition call was “inactive”. The same measure for `CO[C@H](CN(C)C(=O)Nc1ccc(C(F)(F)F)cc1)[C@@H](C)CN(Cc1ccccc1Cl)[C@H](C)CO`: “inactive”; for `CC(=O)c1c(O)c(C)c(O)c2c1OC1=CC(=O)C(C(C)=O)C(=O)C12C` (stereo not given): “active”; for `C[C@@H]1CN([C@H](C)CO)C(=O)c2cc(NC(=O)CCC(F)(F)F)ccc2O[C@@H](C)CCCCO[C@@H]1CN(C)Cc1ccccc1`: “inactive”.

Take `Cc1ccccc1[C@@H](c1ncccc1C)N(C)C(=O)C1CCN(CCOc2ccc(Cl)cc2Cl)CC1`: the growth inhibition call is “active”. Take `C[C@H](CO)N1C[C@H](C)[C@@H](CN(C)C(=O)c2ccncc2)OCCCC[C@H](C)Oc2ccc(NS(=O)(=O)c3ccc(Cl)cc3)cc2C1=O`: the growth inhibition call is “inactive”. As to `C[C@@H]1CN([C@@H](C)CO)C(=O)Cc2cc(NC(=O)NC3CCCCC3)ccc2O[C@H]1CN(C)S(C)(=O)=O`, the growth inhibition call was “inactive”. The same measure for `CC(=O)O[C@H]1C[C@@]2(C)[C@@H](C[C@@H](O)[C@H]3[C@@]4(C)CC[C@@H](O)[C@@H](C)[C@H]4CC[C@@]32C)C1=C(CCC=C(C)C)C(=O)O`: “active”; for `CC[C@H]1OC(=O)[C@H](C)[C@@H](O[C@H]2C[C@@](C)(OC)[C@@H](O)[C@H](C)O2)[C@H](C)[C@@H](O[C@@H]2O[C@H](C)C[C@H](N(C)C)[C@H]2O)[C@](C)(O)C[C@@H](C)[C@@H]2N[C@@H](COCCOC)O[C@H]([C@H]2C)[C@]1(C)O`: “active”; for `Cc1noc(C)c1NC(=O)Nc1cccc2c1O[C@H](CN(C)Cc1ccc(C(=O)Nc3ccccc3N)cc1)[C@H](C)CN([C@@H](C)CO)C2=O`: “inactive”. Turning to `C[C@@H]1CCCCO[C@@H](CN(C)C(=O)Nc2ccc(C(F)(F)F)cc2)[C@H](C)CN([C@H](C)CO)C(=O)c2cc(NS(=O)(=O)c3cn(C)cn3)ccc2O1`, the growth inhibition call is “inactive”. On to `CCCN(C)C[C@H]1OCCCC[C@@H](C)Oc2ccc(NC(=O)Nc3ccc(OC)cc3)cc2C(=O)N([C@H](C)CO)C[C@@H]1C`, for which the growth inhibition call is “inactive”. The same measure for `COc1ccccc1-c1ccc2c(c1)O[C@@H](CN(C)C(=O)c1cccnc1)[C@@H](C)CN([C@@H](C)CO)S2(=O)=O`: “inactive”; for `Cc1ccc(CNS(=O)(=O)N(C)C)cc1`: “inactive”. The same measure for `COc1ccc(NC(=O)Nc2ccc3c(c2)C(=O)N([C@@H](C)CO)C[C@@H](C)[C@@H](CN(C)S(=O)(=O)c2cn(C)cn2)O3)cc1`: “inactive”; for `C[C@H]1CN([C@@H](C)CO)S(=O)(=O)c2ccc(C#Cc3ccccc3)cc2O[C@H]1CN(C)C(=O)CN(C)C`: “active”. With `CC(C)C1=CC2=CC[C@H]3[C@](C)(CO)CCC[C@]3(C)[C@@H]2CC1`, the growth inhibition call was “inactive”. With `OC[C@H]1O[C@@H]2O[C@H]3[C@H](O)[C@@H](O)[C@@H](O[C@H]4[C@H](O)[C@@H](O)[C@@H](O[C@H]5[C@H](O)[C@@H](O)[C@@H](O[C@H]6[C@H](O)[C@@H](O)[C@@H](O[C@H]7[C@H](O)[C@@H](O)[C@@H](O[C@H]1[C@H](O)[C@H]2O)O[C@@H]7CO)O[C@@H]6CO)O[C@@H]5CO)O[C@@H]4CO)O[C@@H]3CO` the entry was “inactive”.

Take `C[C@@H]1CN([C@H](C)CO)C(=O)c2cccc(NC(=O)NC3CCCCC3)c2O[C@H]1CN(C)C(=O)Nc1ccc(C(F)(F)F)cc1`: the growth inhibition call is “inactive”.

With `Cc1noc(C)c1NC(=O)Nc1cccc2c1O[C@H](CN(C)S(=O)(=O)c1cn(C)cn1)[C@H](C)CN([C@@H](C)CO)C2=O`, the growth inhibition call is “inactive”. For `C[C@@H]1CN([C@@H](C)CO)C(=O)c2cc(NC(=O)NC3CCCCC3)ccc2O[C@@H]1CN(C)Cc1ccc(Oc2ccccc2)cc1`, the growth inhibition call is “inactive”.

Take `O=C(Nc1cc(C(F)(F)F)cc(C(F)(F)F)c1)Nc1c(Br)cc(Br)cc1-c1nn[nH]n1`: the growth inhibition call is “active”. For the compound `CN(C)CCOc1ccc(C(=C(CCCl)c2ccccc2)c2ccccc2)cc1.O=C(O)CC(O)(CC(=O)O)C(=O)O`, the growth inhibition call is “active”. The same measure for `COC(=O)c1c(CC[C@@H](CO)NC(=O)N[C@@H](Cc2ccccc2)Cn2cc(C3(O)CCCCC3)nn2)oc(C(C)=O)c1C(=O)OC`: “inactive”. With `Cc1cnccc1CN1C[C@H](C(=O)O)CC1=O` the entry was “inactive”; with `CO[C@@H]1[C@@H](O[C@@H]2O[C@H](C)[C@@H](O[C@H]3C[C@@](C)(O)[C@@H](OC(=O)CC(C)C)[C@H](C)O3)[C@H](N(C)C)[C@H]2O)[C@@H](CC=O)C[C@@H](C)[C@@H](O)/C=C/C=C/CC(C)OC(=O)C[C@H]1OC(C)=O` (stereo not given in full), “inactive”; with `COc1cccc(C#Cc2cnc3c(c2)C(=O)N([C@@H](C)CO)C[C@H](C)[C@@H](CN(C)C(=O)C2CCOCC2)O3)c1`, “inactive”. Regarding `C[C@@H]1CN([C@H](C)CO)C(=O)c2cccc(NC(=O)Nc3ccc(C(F)(F)F)cc3)c2O[C@H]1CN(C)C(=O)Nc1ccccc1`, the growth inhibition call is “inactive”. As to `C[C@H]1CN([C@@H](C)CO)C(=O)c2cccc(NC(=O)Nc3ccc(C(F)(F)F)cc3)c2O[C@H]1CN(C)C(=O)Nc1ccccc1`, the growth inhibition call is “active”.

As for `CC(=O)Nc1ncc([N+](=O)[O-])s1`, the growth inhibition call is “inactive”. With `C[C@@H]1CN([C@@H](C)CO)C(=O)c2cccc(NS(=O)(=O)c3ccc(F)cc3)c2O[C@H]1CN(C)C(=O)Nc1ccc(C(F)(F)F)cc1` the entry was “inactive”; with `CN(C)CCC=C1c2ccccc2COc2ccc(CC(=O)O)cc21.Cl`, “active”. In the case of `C[C@@H]1CN([C@H](C)CO)C(=O)CCCn2nncc2CO[C@H]1CN(C)C(=O)Nc1ccnc(N2CCOCC2)c1`, the growth inhibition call is “inactive”. Turning to `CC1=C(C(=O)O)N2C(=O)[C@@H](NC(=O)[C@@H](N)c3ccccc3)[C@H]2SC1`, the growth inhibition call is “inactive”.

Take `O=C(C[C@H]1CC[C@H]2[C@@H](COC[C@H](O)CN2C(=O)Nc2ccc(Cl)cc2)O1)NCCc1ccncc1`: the growth inhibition call is “inactive”. The same measure for `CC(=O)CC(c1ccccc1)c1c(O)c2ccccc2oc1=O` (stereo not given): “inactive”. With `COCC(=O)N(C)C[C@H]1Oc2cc(C#Cc3cccnc3)ccc2S(=O)(=O)N([C@@H](C)CO)C[C@@H]1C` the entry was “inactive”.
